# Test results taken from PubChem BioAssay (Tox21).
# Values joined by “and” are separate entries in the source; they are usually repeats but may differ in a detail not shown here. Equal values may be shown once. Inconclusive results are not listed. Where a call stands in place of a potency, no number is given. A structure can be active in one record and inactive in another. Active and inactive are the calls of the source. Calls come from the whole dose curve; as a rule, active = well fitted activation curve with a large enough effect in the repeat runs; inconclusive = weak or mixed curves; inactive = flat fitted curve, though single readings scatter.
# Assay: A CellTox Green Cytotoxicity Assay to monitor cytotoxicity in HEK293 cells - 32 hour (AID 1224881); note: nearly all actives have a fitted effect of over 40% in size; note: potency is the fitted concentration of half-maximal effect
# Settings: CellTox Green fluorescence; series mostly up to 76.8 µM; cytotoxicity increase: at the top concentration
# Procedure, shortened: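 Cytotoxicity was tracked continuously in HEK293 cells by a DNA-binding dye excluded from viable cells. Compounds were transferred in DMSO 5 h after seeding; fluorescence was recorded at intervals up to 40 h.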
Compound,Potency,cytotoxicity increase
CCCCC(CC)COC(=O)C(C#N)=C(c1ccccc1)c1ccccc1 (stereo not drawn),inactive,
OCCOCCOCCO,inactive,
CC(C)CC(=O)CC(C)C,inactive,
Nc1cc([N+](=O)[O-])ccc1O,,-1.55% (inactive)
Cc1cccc(O)c1,inactive,
CCC(O)OC(O)CC (stereo not drawn),inactive,
CCCCCCCCCCCCCCCO,inactive,
O=C(CC(C(=O)OC1CCCCC1)S(=O)(=O)O)OC1CCCCC1 (stereo not drawn),inactive,
C[C@H]1C[C@@H]2[C@H]([C@@H](O)C[C@@]3(C)[C@H]2CC[C@]3(O)C(=O)CO)[C@@]2(C)C=CC(=O)C=C12,inactive,
N[C@@H](Cc1cc(I)c(Oc2cc(I)c(O)c(I)c2)c(I)c1)C(=O)O,inactive,
O=C(Oc1ccccc1)c1ccccc1,inactive,
CCc1cccc(C)c1N,inactive,
ON=C1CCCCC1,inactive,
Fc1ccc(Br)cc1,inactive,
CCCCCCCCCCCCc1ccccc1,inactive,
CCCCCC1=CCCC1=O,inactive,
CC(C)(N)CO,inactive,
OCC(CO)(CBr)CBr,,-10.3% (inactive)
CC(=O)CC(=O)Nc1ccccc1C,inactive,

Compound,Potency,cytotoxicity increase
CCC(O)OCCCOC (stereo not drawn),inactive,
O=c1[nH]nnc2ccccc12,inactive,
OC[C@H]1O[C@@](CO)(O[C@H]2O[C@H](CO)[C@@H](O)[C@H](O)[C@H]2O)[C@@H](O)[C@@H]1O,,-13.5% (inactive)
COS(C)(=O)=O,inactive,
COCCCOc1ccnc(CS(=O)c2nc3ccccc3[nH]2)c1C (stereo not drawn),,-12.3% [at 35.3 µM] (inactive)
O=P(OC(CCl)CCl)(OC(CCl)CCl)OC(CCl)CCl,inactive,
COc1ccc(Nc2ccccc2)c(C)c1,,-0.644% (inactive)
CC1=C(C)S(=O)(=O)CCS1(=O)=O,,4.38% (inactive)
C=C(C)C(=O)O[C@H]1C[C@@H]2CC[C@@]1(C)C2(C)C,10.9 µM (active) and inactive,
CN(C)CCOCCN(C)C,inactive and 49 µM (active),
CN(C)CCCN,inactive,
Nc1ccccc1[N+](=O)[O-],inactive,
O=C(O)c1ccccc1C(c1ccc(O)cc1)c1ccc(O)cc1,inactive,
CC[C@H](C)C(=O)O[C@H]1C[C@@H](C)C=C2C=C[C@H](C)[C@H](CC[C@@H]3C[C@@H](O)CC(=O)O3)[C@H]21,,3% (inactive)
O=C(O)CCCC[C@@H]1SC[C@@H]2NC(=O)N[C@@H]21,inactive,
CCCCC(CC)COC(=O)CS (stereo not drawn),inactive,
CSCCC=O,inactive,
Cc1cccnc1,inactive,

# Assay: A CellTox Green Cytotoxicity Assay to monitor cytotoxicity in HepG2 cells - 0 hour (AID 1224882); note: nearly all actives have a fitted effect of over 35% in size
# Settings: CellTox Green fluorescence; series mostly up to 76.8 µM; cytotoxicity: at the top concentration
# Procedure, shortened: (§1)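 Real-time, homogeneous cytotoxicity readout: dead-cell DNA staining by CellTox Green in HepG2 monolayers, fluorescence measured at timed intervals up to 40 h of continuous compound exposure.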
Compound,outcome,cytotoxicity
CCCCC(CC)COC(=O)C(C#N)=C(c1ccccc1)c1ccccc1 (stereo not drawn),inactive,
OCCOCCOCCO,inactive,
CC(C)CC(=O)CC(C)C,inactive,
Nc1cc([N+](=O)[O-])ccc1O,inactive,
Cc1cccc(O)c1,inactive,
CCC(O)OC(O)CC (stereo not drawn),inactive,
CCCCCCCCCCCCCCCO,inactive,
O=C(CC(C(=O)OC1CCCCC1)S(=O)(=O)O)OC1CCCCC1 (stereo not drawn),inactive,
C[C@H]1C[C@@H]2[C@H]([C@@H](O)C[C@@]3(C)[C@H]2CC[C@]3(O)C(=O)CO)[C@@]2(C)C=CC(=O)C=C12,inactive,
N[C@@H](Cc1cc(I)c(Oc2cc(I)c(O)c(I)c2)c(I)c1)C(=O)O,inactive,
O=C(Oc1ccccc1)c1ccccc1,inactive,
CCc1cccc(C)c1N,inactive,
ON=C1CCCCC1,inactive,
Fc1ccc(Br)cc1,inactive,
CCCCCCCCCCCCc1ccccc1,inactive,
CCCCCC1=CCCC1=O,inactive,
CC(C)(N)CO,inactive,
OCC(CO)(CBr)CBr,inactive,
CC(=O)CC(=O)Nc1ccccc1C,inactive,

Compound,outcome,cytotoxicity
CCC(O)OCCCOC (stereo not drawn),inactive,
O=c1[nH]nnc2ccccc12,inactive,
OC[C@H]1O[C@@](CO)(O[C@H]2O[C@H](CO)[C@@H](O)[C@H](O)[C@H]2O)[C@@H](O)[C@@H]1O,inactive,
COS(C)(=O)=O,inactive,
COCCCOc1ccnc(CS(=O)c2nc3ccccc3[nH]2)c1C (stereo not drawn),inactive,
O=P(OC(CCl)CCl)(OC(CCl)CCl)OC(CCl)CCl,inactive,
COc1ccc(Nc2ccccc2)c(C)c1,inactive,
CC1=C(C)S(=O)(=O)CCS1(=O)=O,inactive,
C=C(C)C(=O)O[C@H]1C[C@@H]2CC[C@@]1(C)C2(C)C,inactive,
CN(C)CCOCCN(C)C,,-7.92% (inactive)
CN(C)CCCN,inactive,
Nc1ccccc1[N+](=O)[O-],inactive,
O=C(O)c1ccccc1C(c1ccc(O)cc1)c1ccc(O)cc1,inactive,
CC[C@H](C)C(=O)O[C@H]1C[C@@H](C)C=C2C=C[C@H](C)[C@H](CC[C@@H]3C[C@@H](O)CC(=O)O3)[C@H]21,inactive,
O=C(O)CCCC[C@@H]1SC[C@@H]2NC(=O)N[C@@H]21,inactive,
CCCCC(CC)COC(=O)CS (stereo not drawn),,0.769% (inactive)
CSCCC=O,inactive,
c1ccc2c(c1)ccc1ccccc12,inactive,
Cc1cccnc1,inactive,

# Assay: A CellTox Green Cytotoxicity Assay to monitor cytotoxicity in HepG2 cells - 32 hour (AID 1224883); note: nearly all actives have a fitted effect of over 50% in size; note: potency is the fitted concentration of half-maximal effect
# Settings: CellTox Green fluorescence; series mostly up to 76.8 µM; cytotoxicity increase: at the top concentration
# Procedure, shortened: as §1
Compound,Potency,cytotoxicity increase
CCCCC(CC)COC(=O)C(C#N)=C(c1ccccc1)c1ccccc1 (stereo not drawn),inactive,
OCCOCCOCCO,inactive,
CC(C)CC(=O)CC(C)C,inactive,
Nc1cc([N+](=O)[O-])ccc1O,inactive,
Cc1cccc(O)c1,inactive,
CCC(O)OC(O)CC (stereo not drawn),inactive,
CCCCCCCCCCCCCCCO,inactive,
O=C(CC(C(=O)OC1CCCCC1)S(=O)(=O)O)OC1CCCCC1 (stereo not drawn),inactive,
C[C@H]1C[C@@H]2[C@H]([C@@H](O)C[C@@]3(C)[C@H]2CC[C@]3(O)C(=O)CO)[C@@]2(C)C=CC(=O)C=C12,inactive,
N[C@@H](Cc1cc(I)c(Oc2cc(I)c(O)c(I)c2)c(I)c1)C(=O)O,inactive,
O=C(Oc1ccccc1)c1ccccc1,inactive,
CCc1cccc(C)c1N,inactive,
ON=C1CCCCC1,inactive,
Fc1ccc(Br)cc1,inactive,
CCCCCCCCCCCCc1ccccc1,inactive,
CCCCCC1=CCCC1=O,inactive,
CC(C)(N)CO,inactive,
OCC(CO)(CBr)CBr,inactive,
CC(=O)CC(=O)Nc1ccccc1C,inactive,

Compound,Potency,cytotoxicity increase
CCC(O)OCCCOC (stereo not drawn),inactive,
O=c1[nH]nnc2ccccc12,inactive,
OC[C@H]1O[C@@](CO)(O[C@H]2O[C@H](CO)[C@@H](O)[C@H](O)[C@H]2O)[C@@H](O)[C@@H]1O,inactive,
COS(C)(=O)=O,inactive,
COCCCOc1ccnc(CS(=O)c2nc3ccccc3[nH]2)c1C (stereo not drawn),inactive,
O=P(OC(CCl)CCl)(OC(CCl)CCl)OC(CCl)CCl,inactive,
COc1ccc(Nc2ccccc2)c(C)c1,inactive,
CC1=C(C)S(=O)(=O)CCS1(=O)=O,inactive,
C=C(C)C(=O)O[C@H]1C[C@@H]2CC[C@@]1(C)C2(C)C,6.87 µM (active) and inactive,
CN(C)CCOCCN(C)C,inactive and 49 µM (active),
CN(C)CCCN,inactive,
Nc1ccccc1[N+](=O)[O-],inactive,
O=C(O)c1ccccc1C(c1ccc(O)cc1)c1ccc(O)cc1,inactive,
CC[C@H](C)C(=O)O[C@H]1C[C@@H](C)C=C2C=C[C@H](C)[C@H](CC[C@@H]3C[C@@H](O)CC(=O)O3)[C@H]21,11.1 µM (active) and 17.3 µM (active) and 9.52 µM (active),
O=C(O)CCCC[C@@H]1SC[C@@H]2NC(=O)N[C@@H]21,inactive,
CCCCC(CC)COC(=O)CS (stereo not drawn),,6.75% (inactive)
CSCCC=O,inactive,
c1ccc2c(c1)ccc1ccccc12,,1.14% (inactive)
Cc1cccnc1,inactive,
